# High-throughput results: PubChem BioAssay, National Center for Advancing Translational Sciences (NCATS)
# Cycloheximide cs: Cycloheximide Counterscreen for Small Molecule Inhibitors of Shiga Toxin; cell reporter, cycloheximide protein synthesis inhibition counterscreen; max response, %; 300,000 compounds, 12% hits; AID 2314, 2010; in the data active = max response mostly above about 13%, no sharp cut-off; inactive = mostly below about 14%; note: read at 38.3 µM for the half of the compounds with a filed dose
# HCMV inh: qHTS Assay for inhibitors of the human cytomegalovirus (HCMV). HFF cells, HCMV-luciferase reporter, 72 h; active compounds read low. activity change, negative = inhibition, % at 57.5 µM. 410,000 compounds, 4.5% hits. AID 1259415, 2018; in the data active = activity change below about -60%; inconclusive = no clear call, values can overlap the other calls; inactive = above about -39%
#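 Screen run at 2 compound doses on HFFs infected with reporter HCMV, MOI 1 PFU/cell. Luciferase activity from cell lysates at 72 h post infection gave inhibition relative to buffer-only and Salinomycin wells.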
# Pf growth 96h: Primary qHTS for delayed death inhibitors of the malarial parasite plastid, 96 hour incubation; P. falciparum luciferase reporter growth, 96 h; Potency, µM (titrated, usually from 28.7 µM), actives largely listed as inhibitors; 320,000 compounds, 6.9% hits; AID 504834, 2011
#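 Infected RBCs, 2% Hct / 0.05% parasitemia final; luciferase-reporter P. falciparum; cpd 96 h, 37 C, 5% CO2; luciferase detection reagent; luminescence.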
# HCV inhibitor: qHTS Assay for Inhibitors of Hepatitis C Virus (HCV); Huh7.5.1 HCVcc-Cre infection, luciferase reporter, 44 h; Potency, µM (titrated, usually from 41.8 µM), hits mostly inhibitors; 340,000 compounds, 3.4% hits; AID 651820, 2012
#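 After 44 h co-culture of compound, cells and HCVcc-Cre (~0.5 moi), substrate is added for 15 min at room temperature and luciferase measured over 15 sec. Cells were seeded at 1,000/well and pre-cultured 4 h.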
# Pf growth 48h: Primary qHTS for delayed death inhibitors of the malarial parasite plastid, 48 hour incubation. 310,000 compounds, 5.9% hits. Potency, µM (series often up to 28.7 µM), hits mostly inhibitors. P. falciparum luciferase growth in erythrocytes, 48 h
#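 Firefly luciferase activity from engineered P. falciparum reports growth; inhibitors lower the luminescent signal. Cultures contained 2% hematocrit erythrocytes at 0.1% final parasitemia.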
# Shiga inhibitor: A qHTS for Small Molecule Inhibitors of Shiga Toxin; 290,000 compounds, 9.2% hits; AID 2315, 2010; inhibition, % at 38.7 µM; Vero cells, Shiga toxin protein synthesis inhibition reporter; in the data active = inhibition mostly above about 28%, no sharp cut-off; inactive = mostly below about 43%
# Numbers stand for hits; - = inactive; ? = inconclusive; . = no result shown; [ ] = dose if it differs, or a comment. The list is not random: actives were taken first. Their share in the collection is about 21%. Unless noted, calls come from the whole dose curve; as a rule, active = well fitted inhibition curve with a large enough effect; inconclusive = small, poorly fitted or top-dose-only effect, or another doubt; inactive = no such curve, though single readings can be large or run the other way.
SMILES,Cycloheximide cs,HCMV inh,Pf growth 96h,HCV inhibitor,Pf growth 48h,Shiga inhibitor
COc1ccc(-c2csc3nc(C)nc(N4CCN(C(C)=O)CC4)c23)cc1OC,-,-,-,-,4.15µM,-
C=CCn1c(CCNC(=O)c2cccs2)nnc1SCC(=O)c1ccc(Br)cc1,-,-,?,-,.,-
CCC(C)NC(=O)CSc1nc2c(sc(=S)n2Cc2ccco2)c(=O)n1-c1ccccc1 (centres undefined),-,?,-,?,.,-
Cc1ccc(C)c(C(=O)COC(=O)c2ccc(C)c(S(=O)(=O)N3CCOCC3)c2)c1,.,-,-,?,?,.
COc1ccccc1CN1CC(C(=O)NCCc2ccc(C)o2)CCC1=O (centres undefined),-,-,9.3µM,-,-,-
CN(CCOC(=O)CN1C(=O)c2ccccc2C1=O)C1=NS(=O)(=O)c2ccccc21,-,.,-,.,-,-
OCC#CCSc1nnc(-c2ccncc2)o1,-,-,0.29µM,-,-,-
CCOc1ccccc1-c1noc(CCC(=O)Nc2cccnc2)n1,-,-,8.3µM,-,-,-
NC(=O)c1ccc(Oc2ccc(C(N)=O)cc2)cc1,-,-,?,-,-,-
CN(CC(=O)Nc1cccc(F)c1)C(=O)C1CCN(S(=O)(=O)c2ccc3c(c2)OCCO3)CC1,.,-,4.1µM,?,9.3µM,.
COc1cc(OC)cc(-c2nnc(SCC(=O)N(C(C)C)C(C)C)o2)c1,-,-,-,-,7.38µM,-
Cc1ccsc1CN(C)C(=O)C1CCC(=O)N(CCc2cccc(F)c2)C1 (centres undefined),36.4,-,-,-,-,52.9
Cc1ccc([N+](=O)[O-])cc1NC(=O)Nc1onc(C)c1C,-,-,-,-,?,-
Cc1cc(Cl)ccc1OCCCC(=O)N1CCN(C(=O)c2ccco2)CC1,-,-,?,?,-,-
O=C(Nc1ccc(F)cc1F)c1cc2nc(-c3ccco3)cc(C(F)(F)Cl)n2n1,.,-,.,.,.,.
COc1ccc(NC(=O)CSc2nnnn2C2CCCCC2)cc1,-,-,-,-,-,-
O=C(CSc1nc(-c2cccs2)cc(C(F)(F)F)n1)NCc1ccccc1,-,-,.,3.98µM,-,-
COc1ccc(C(=O)Oc2cc(-c3ccc(OC)c(OC)c3)cc(=O)c3c(C)oc(C)c23)cc1,.,-,.,.,.,.
CCC(=O)N(Cc1ccco1)Cc1cc2cccc(C)c2n2nnnc12,-,?,?,-,-,-
Cc1c(C(=O)O)cccc1-c1ccc(/C=C2/NC(=O)N(c3ccccc3)C2=O)o1,28.4,-,-,-,-,-
CCOc1ccc(NC(=O)c2ccccc2-c2ccccc2C(=O)O)cc1,.,-,.,-,.,.
C[C@H](C(=O)O)c1cccc(Oc2ccccc2)c1,.,.,-,.,-,.
Cc1ccc(N2CC(O)=C(c3ccccc3)C2=N)cc1,18,-,-,-,-,-
Cc1ccc(Cl)cc1NC(=O)Nc1cccc(OCc2cc(=O)n3ccccc3n2)c1,.,-65,.,.,.,.
O=C(N1CCCC1)C12CC3CC(CC(Cl)(C3)C1)C2,-,-,-,-,?,-
SMILES,Cycloheximide cs,HCMV inh,Pf growth 96h,HCV inhibitor,Pf growth 48h,Shiga inhibitor
CCCC[C@@H]1CC2=C(C(=O)OC(C)(C)O2)[C@@H](c2ccc(F)cc2)O1,.,-,.,.,.,.
Cc1ccc(S(=O)(=O)N2[C@@H](Cc3ccccc3)CO[C@H]2CC(=O)c2cccs2)cc1,.,-,.,.,.,.
COc1ccc(-c2cc(C(=O)Nc3ccccc3N3CCOCC3)c3ccccc3n2)cc1OC,-,?,?,?,?,-
C=C(C)CSc1nncn1/N=C/c1ccc(OC)cc1,55,-,-,-,-,141
OC(COc1ccc2cc(Br)ccc2c1)CN1CCCC1 (centres undefined),46,-,-,4.5µM,?,77
C#CCOc1ccc(-c2nnc(Nc3cccc(C)c3)c3ccccc23)cc1,.,-,.,.,.,.
COc1ccc(-c2cc(C(=O)NCc3cccnc3)no2)cc1,43,-,?,-,-,73
CCn1c(C)nc2cc(C(=O)NNC(=S)Nc3ccc(Cl)cc3)ccc21,22.2,-,?,-,-,-
Cc1c(N/N=C(\C#N)C(=O)c2ccc(Cl)cc2)c(=O)n(-c2ccccc2)n1C,-,-100,-,?,12µM,-
CCOc1ccc(-n2nnnc2SCC(=O)c2ccccc2)cc1,-,-,-[5.75 µM],-,-,-
